# Assay outcomes as filed in PubChem.
# ATXN2 expr inh: inhibitors of ATXN2 expression; HEK-293 ATXN2-luciferase reporter, luminescence, 24 h; Potency, µM (doses to about 57 µM), inactives show at the highest dose activity change, negative = inhibition, usual class: inhibitors; 360,000 compounds, 0.72% hits; AID 1745845; further: potency means the concentration at half of the fitted maximal effect; on the % scale 0 is the no-effect control and ±100 the full control effect; nearly all actives have a fitted effect of over 55% in size
#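 qHTS (up to 57 uM final) was run with 24 h compound exposure of reporter cells at 37 °C. Each well was multiplexed: SteadyGlo luminescence measured ATXN2-luciferase expression after a fluorogenic Gly-Phe-AFC viability readout (25 uM final).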
# S2 tox: reduces viability in counter-screen for ATXN expression inhibitors; S2 cells (HEK-293 line with an ATXN2-luciferase reporter) viability, CellTiter-Fluor protease fluorescence, 24 h; Potency, µM (highest dose often 56.7 µM), most hits filed as cytotoxic; 400,000 compounds, 0.49% hits; further: potency means the concentration at half of the fitted maximal effect; nearly all actives have a fitted effect of over 40% in size
# MCF10A rereplic: inducers of DNA re-replication in MCF 10A breast cells; MCF 10A DNA re-replication, Hoechst nuclear intensity, 48 h; Potency, µM (series often up to 46.1 µM), for inactives: top-dose activity, positive = re-replication, actives largely listed as activators; 350,000 compounds, 2.9% hits; AID 624296; further: potency means the concentration at half of the fitted maximal effect; % of control where 0% means no effect; nearly all actives have a fitted effect of over 50% in size
# PINK1 modulator: changes PINK1 expression; PINK1 immunofluorescence, high-content cytometry, 24 h; Potency, µM (doses to about 76.6 µM), inactives show top-dose activation (PINK1 increase), hits mostly activators; 410,000 compounds, 0.2% hits; active means well fitted activation curve with a large enough effect; inconclusive means small, poorly fitted or top-dose-only effect; cell line not stated here; further: potency means the concentration at half of the fitted maximal effect; % of control where 0% means no effect; nearly all actives have a fitted effect of over 65% in size
#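 Cells are seeded, rested 12 hours, then given compound at five concentrations or DMSO for 24 hours. After fixation, blocking and antibody staining, PINK1 amount and mitochondrial localization are scored; CCCP serves as control.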
# SW480 rereplic: induces DNA re-replication in SW480 colon adenocarcinoma cells; SW480 DNA re-replication, Hoechst DNA content imaging, 48 h; 340,000 compounds, 1.8% hits; Potency, µM (series often up to 46.1 µM), without a hit: at the highest dose re-replication activation, most hits filed as activators; further: potency means the concentration at half of the fitted maximal effect; % of control where 0% means no effect; nearly all actives have a fitted effect of over 55% in size
#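 DNA re-replication was detected as more nuclei of elevated Hoechst intensity after 48 hr exposure to compound (23 nL pinned per well of 250 cells).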
# IL1B secr inh: inflammasome signaling inhibition, IL-1 beta readout. THP-1 LPS/ATP IL-1B secretion, AlphaLISA, 16 h; active compounds read low. activity change, % at 57.5 µM. 360,000 compounds, 4.7% hits; in the data active means activity change below about -50%; inconclusive means mostly about -30% to -49%; further: on the % scale 0 is the no-effect control and ±100 the full control effect
#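 THP-1 cells pretreated 1 hr with compounds (up to 57.5 uM final), then stimulated with LPS (250 ng/mL final) plus ATP (1.25 mM final); secreted IL-1B measured by AlphaLISA after 16 hr, decreased signal indicating inhibition.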
# Starred values were filed as active, the others as inactive; i = inactive; ? = inconclusive; . = no result shown; ! = repeats disagree; [ ] = another dose, or the depositor's remark. The list is not random: actives were taken first. Their share in the collection is about 7.1%. Unless noted, the call rests on the fitted dose curve; in most records, active means well fitted curve in the direction sought with a large enough effect; inconclusive means small, poorly fitted or top-dose-only effect, or another doubt; inactive means no such curve, though single readings can be large; an effect the other way counts as inactive or inconclusive.
SMILES,ATXN2 expr inh,S2 tox,MCF10A rereplic,PINK1 modulator,SW480 rereplic,IL1B secr inh
O=C1N=C(N2CCN(c3ccccc3)CC2)S/C1=C/c1cccs1,4%[11.3 µM],i,1%,1%,-4%,-58*
Cc1noc(C)c1CSc1nc2[nH]ncc2c(=O)n1-c1ccccc1,26%,?,1.3µM*,8%,?,18
O=[N+]([O-])c1ccc(C=Nc2ccccc2)cc1,-4%,i,.,0%,.,-21
Cc1cn2c(=O)c(S(=O)(=O)NCCc3ccccc3)c(C)nc2s1,.,.,.,0%,.,.
COc1ccc2nccc(/C=C/c3ccnc4ccc(OC)cc34)c2c1,-20%,i,15µM*,?,23µM*,?
O=[N+]([O-])c1cc(S(=O)(=O)Nc2ccc(Cl)cc2)ccc1N/N=C/c1ccncc1,24%,i,4.1µM*,-2%,4%,-6
O=C(C1CCCN(c2ncnc3c2nc2n3CCCCC2)C1)N1CCN(c2cccc(Cl)c2)CC1 (stereo unspecified),.,14µM*,?,4%,-33%,?
COc1ccc(/C=C/C(=O)c2ccc(O)cc2)cc1CN1CCOCC1,6%,?,?,-1%,?,-133*
CCOC(=O)[C@@H]1[C@H]2COc3ccccc3[C@@H]2N2C(=O)N(c3ccc(Br)cc3)C(=O)[C@]12C,-5%,i,-7%,-2%,23µM*,13
Cc1cc(Nc2cccc(F)c2)nc(-c2ccccc2O)n1,-19%,i,1%,.,10%,-61*
Cc1cccc(OC(=O)c2nc(SCc3ccccc3F)ncc2Cl)c1,.,.,.,1%,.,.
CC(C)c1cnc2c(c1SCC(=O)NC(C)(C)C)c(=O)n(C)c(=O)n2C,.,.,.,-1%,.,.
CC(=O)Oc1ccc(C2(C)CC(C)(C)NC(=S)N2C)c(OC(C)=O)c1 (stereo unspecified),-5%,i,1.3µM*,1%,19%,0
O=C(c1cccc(C(F)(F)F)c1)C1CCCN(Cc2cccc(OCCO)c2)C1 (stereo unspecified),.,i,0%,2%,11%,-62*
CCC(=O)O[C@]1(C(=O)COC)[C@@H](C)C[C@H]2[C@@H]3CCC4=CC(=O)C=C[C@]4(C)C3(F)[C@@H](O)C[C@@]21C (stereo partly specified),-1%,i,.,.,.,.
COc1cccc(C=C2SC(=S)NC2=O)c1,17%,i,16µM*,6%,1%,-7
O=C(Cn1cc[n+](CC(=O)c2ccc(Cl)cc2Cl)c1)c1ccc(Cl)cc1Cl,-37%,?,-2%,-2%,2%,-82*
Nc1n[nH]c(N)c1N=Nc1ccccc1F,48%,i,-1%,-2%,-2%,-21
Cc1c(C(=O)NC2CCN(Cc3ccccc3)C2)oc2c(Cl)cccc12 (stereo unspecified),-26%,i,16µM*,2%,?,-88*
CCOc1ccc(NCc2cccn2-c2nnc(N3CCC(C(=O)NCCCN4CCCCC4CC)CC3)s2)cc1 (stereo unspecified),.,.,?,1%,15%,-69*
CCC(C)Sc1ccc(-c2nc3ccc(C)cn3c2NC2CCCCC2)cc1 (stereo unspecified),-16%,?,?,1%,-22%[9.22 µM],21
Cc1ccc2nc(-c3ccccc3)c(CN3CCOCC3)n2c1,1%,i,0.65µM*,1%,-13%,0
CCc1ccc(C2CC(=O)c3c([nH]c(C(=O)OCCOc4ccccc4)c3C)C2)cc1 (stereo unspecified),.,.,.,20%,.,.
COC(=O)c1ccccc1C(=O)NCC1Cc2cc(-c3nc(C)cnc3C)ccc2O1 (stereo unspecified),.,i,.,0%,.,.
Cc1cc(NC(=O)CSc2ncc(C(=O)Nc3ccccc3)c(=O)n2C)no1,.,.,.,-1%,.,.
SMILES,ATXN2 expr inh,S2 tox,MCF10A rereplic,PINK1 modulator,SW480 rereplic,IL1B secr inh
COc1ccc(C(=O)Oc2c(CN3CCOCC3)cc(Cl)c3cccnc23)cc1,?,?,?,1%,?,27
CC(C)(O)CN(C(=O)C(c1ccccc1)c1ccccc1)C1CCCCC1,11%,i,5%,-2%,11%,-63*
O=S(=O)(/N=C(\c1ccccc1)N1CCOCC1)c1ccc(Cl)cc1,-14%,i,-1%,0%,0%,-3
CN(C)CCCNc1cc(N2CCN(C3CCCCC3)CC2)c2noc3c2c1C(=O)c1ccccc1-3,.,.,.,1%,.,.
COc1ccc(C(=O)Cn2c(=N)n(C)c3ccccc32)cc1,19%,?,3%,-1%,-2%,-56*
Nc1nc(CCl)nc(N(c2ccccc2)c2ccccc2)n1,-30%,?,?,0%,1.2µM*,-102*
Cc1cc2nc(CCN(Cc3cccnc3)C(=S)Nc3ccc(F)cc3)[nH]c2cc1C,-12%,?,28%,-1%[38.3 µM],?,?
COc1ccc(C(NC(C)=O)c2ccc3cccnc3c2O)c(OC)c1 (stereo unspecified),1.8µM*,?,13%,0%,2.9µM*,111
O=C(NCCc1nc2ccccc2[nH]1)/C(=C/c1ccc2c(c1)OCO2)NC(=O)c1ccccc1,5%,i,-2%,-1%,-1%,18
Cc1cnc(C)c(-c2cccc3c2OC(CNC(=O)CN2C(=O)c4ccccc4C2=O)C3)n1 (stereo unspecified),.,i,.,-1%,.,.
Cc1cc2c(c(-c3ccc4nc(C)ccc4c3)c1)OC(CNC(=O)Cc1ccn(C)c1)C2 (stereo unspecified),.,i,.,1%,.,.
CCC(=O)N1CCc2cc(CNS(=O)(=O)c3ccc(CC(C)C)cc3)ccc21,.,.,.,0%,.,.
CCOC(=O)c1sc(NC(=O)CSc2ncn[nH]2)c(C#N)c1C,12%,i,2.9µM*,.,9.2µM*,40
Cc1ccc(Cn2c(C(=O)O)c(CNCc3ccccc3Cl)c3ccc(C)cc32)cc1,8%,?,.,0%,.,.
CC(C)c1ccc(-c2nnn(CCC(=O)O)n2)cc1,0.56µM*,i,13%,1%,-4%,-11
COC(=O)CSc1[nH]c2ccc(Br)cc2c1[N+](=O)[O-],16%,i,12µM*,4%,6%,-8
COc1ccc2ccccc2c1CNCc1ccc(C)cc1,?,i,0%,6%,?,-92*
c1ccc2c(c1)-c1cccc3cncc-2c13,-23%,i,7%,-1%,-1%,-84*
CC1=C(CC/C(C)=N/NC(N)=S)C(C)(C)CCC1,?,?,13µM*,-1%[38.3 µM],11µM*,-3
